PBM binding z-score data for 40 sequences are collected here from the supplement of paper PMC6555819.

The test system of the first experiment is PPARg:RXRa DBDmut IVT, anti-RXR (DBD mutation: RXRa K156A/R161A, NR concentration 270 nM, RXRa partner concentration 90 nM). As to the kind of experiment: PBM binding z-score (relative to random genomic background probes); higher = stronger binding; sequences stand for … in GC…GCGATTGACAGCGTAGAATGAAGG
An outline of the steps:
(§1)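 Probes were double-stranded and carried 34-nt variable regions with direct-repeat seeds, single-nucleotide variants, half-site ablations and random human genomic background sequences, printed on custom Agilent 4×180K protein-binding microarrays. Arrays were incubated 1 h with ligand-free nuclear receptor dimers in PBS pH 7.4, 2% milk, 0.02% Triton X-100, 1 mM DTT, 0.2 mg/mL BSA and 0.4 mg/ml salmon testes DNA. Antibodies against each partner (one per run) detected binding, and scanned fluorescence was regression-normalized. Binding z-scores use the random background probes as reference.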
Regarding TCGAGTAGGTTAGGGGCATTCACAATGGCGTCGA, the PBM binding z-score turned out to be 2.39.

The sequence TCAAATAGGTAAACAGGTGAAAGTCCGTAAGTTA displayed a PBM binding z-score of 4.13.

Take CTACCAAGGTGAACAAGGTCGGTGATTACTATTC: the PBM binding z-score amounted to 1.91.

Take GCATATAGGTAATACAAGGTGAATGTCCGATTGT: the PBM binding z-score amounted to 4.28.

In turn, CATCAAAGTTCAAGGTAACGTAACAGAAAGCAGC came in with a PBM binding z-score of 0.753.

On to ATATGTAGGTTAGCTGGGATCATTCAGACTAGGC, for which the PBM binding z-score turned out to be 6.87.

As for ACTTACGGTTCAACGAGGTTATAGCACGCGTATA, the PBM binding z-score stood at 0.149.

Regarding CCTACTCGGCCAAAGGTCATTGATTCCAATGCTC, the PBM binding z-score came out at 3.3.

Consider CCTAGTTGGTCAGGAGGTGACACACCGGATATGA, for which the PBM binding z-score was 0.676.

In the case of TGACCAAGGTGAAGGTCGTTGATCCCTCTGTAGA, the PBM binding z-score came out at 1.27.

Take GGAACGAGGGCATACGAGTTGATAGCATGGCGAT: the PBM binding z-score came out at 2.9.

Sequence TCTATTAGTTGAAGGGCGACCGACGAGTCCGTTT registered a PBM binding z-score of 2.51.

Sequence TCTTGTAGATCAAGCAGGTTGAGAAAGCCTGAGT gave a PBM binding z-score of 1.7.

As to ACAGACAGGTGATGAATGTAACTCAGGCTATCAT, the PBM binding z-score amounted to 0.0883.

AGAATGAGGTTACCACAGATCAGGGAAACGCTTG came in with a PBM binding z-score of 3.9.

ACAGACAGGTGAGGAAGGTAACTCAGGCTATCAT showed a PBM binding z-score of 0.129.

GATACAGGGTCAAGCCCAGAGTACGCGTATTGAT returned a PBM binding z-score of 3.47.

As to CCTTACGGGTCAAGGCTATAGCACGGGTGGTACG, the PBM binding z-score is 1.68.

The sequence CCTAGTTGGTCAGTAGGTCACACACCGGATATGA registered a PBM binding z-score of 4.79.

The sequence AATCGGAGGACAAAGGTCAGAGCTACGCCAGTGA yielded a PBM binding z-score of 0.506.

With CAAACTAGGTCAAGAGGACAAAGTCCGCTTCCCG, the PBM binding z-score was 8.17.

CCTAGCAGGCCAGGGTCATTCAAGCATTTCGCTT displayed a PBM binding z-score of 0.315.

Sequence CCTCCTGGGCCAAGGTCATTGATCAGTCAAAGCA displayed a PBM binding z-score of -0.293.

ATCTCTGGGTAAAGTTCAGTGAAAGATCGATAGA registered a PBM binding z-score of 1.98.

The sequence CTCGAAAGGTTGTGCTCAGGTGAGTATACCAAAC displayed a PBM binding z-score of -0.27.

ATCGAAAGGTCGTGAGGTGAGTATTCAGAAAGGC gave a PBM binding z-score of 0.173.

Regarding AGAATGAGGTTACCAACGATCAGGGAAACGCTTG, the PBM binding z-score was 3.37.

Consider TCATCTAGGTAAAAGGTGAAAGTCGGTGTGGTAA, for which the PBM binding z-score was determined as 5.49.

The sequence TCTAGCAGGCCAGAGGGTCTCTCAAGAGGTACGG came in with a PBM binding z-score of 0.543.

Sequence CAAACTAGGTCACCGGAAGGTCACAGTCCGCATG had a PBM binding z-score of 8.58.

As to ATCTCTAGGAAAAAGTTCAGTGAATCCCGAGGAT, the PBM binding z-score is -0.718.

Sequence TCTAGTTGGTTAAAGGTCACACACTCGAAATGCG gave a PBM binding z-score of 3.15.

In the case of CGTCGAAGGTCAAGGTCAGTGAAAGAGACTCGAA, the PBM binding z-score was 2.61.

On to CCGACTGGGGCAAGGTTACCAGAACGCACAGCCA, for which the PBM binding z-score came out at 2.21.

As to TCTTGTAGATCAAAGGTGAAGAAAGCCGAAGCCT, the PBM binding z-score stood at 2.96.

Turning to ATATGTAGGTTAGCTGGGGTCATTCGGACTAGGC, the PBM binding z-score was 6.85.

Sequence TCTCGGAGGACTCGAAGGTCAGAGCTTTCCAGAG registered a PBM binding z-score of 1.45.

CCGAGTAGGTGATGGGGCATTCAGGCAACGGTGA had a PBM binding z-score of 2.92.

The sequence TCGAGTAGGGTAGGGGCATTCAGAATGGCGTCGA showed a PBM binding z-score of 1.02.

TCATATACGTAAAAGGTGAAAGTCGGTGTGGTAA: the PBM binding z-score stood at 2.65.

The next experiment has as its system PPARg:RXRa IVT, anti-PPARg (NR concentration 270 nM, RXRa partner concentration 90 nM). The experiment is described as above. The essentials: as §1
In turn, TCGAGTAGGTTAGGGGCATTCACAATGGCGTCGA displayed a PBM binding z-score of 1.39.

As to TCAAATAGGTAAACAGGTGAAAGTCCGTAAGTTA, the PBM binding z-score was found to be 3.99.

CTACCAAGGTGAACAAGGTCGGTGATTACTATTC: the PBM binding z-score came out at 2.78.

For the sequence GCATATAGGTAATACAAGGTGAATGTCCGATTGT, the PBM binding z-score was determined as 3.39.

CATCAAAGTTCAAGGTAACGTAACAGAAAGCAGC displayed a PBM binding z-score of 1.84.

On to ATATGTAGGTTAGCTGGGATCATTCAGACTAGGC, for which the PBM binding z-score came to 5.92.

Take ACTTACGGTTCAACGAGGTTATAGCACGCGTATA: the PBM binding z-score is 0.712.

Take CCTACTCGGCCAAAGGTCATTGATTCCAATGCTC: the PBM binding z-score came to 5.09.

In turn, CCTAGTTGGTCAGGAGGTGACACACCGGATATGA registered a PBM binding z-score of 2.36.

Sequence TGACCAAGGTGAAGGTCGTTGATCCCTCTGTAGA yielded a PBM binding z-score of 2.71.

The sequence GGAACGAGGGCATACGAGTTGATAGCATGGCGAT came in with a PBM binding z-score of 1.74.

TCTATTAGTTGAAGGGCGACCGACGAGTCCGTTT showed a PBM binding z-score of 0.299.

Take TCTTGTAGATCAAGCAGGTTGAGAAAGCCTGAGT: the PBM binding z-score turned out to be 0.256.

With ACAGACAGGTGATGAATGTAACTCAGGCTATCAT, the PBM binding z-score was 0.304.

As for AGAATGAGGTTACCACAGATCAGGGAAACGCTTG, the PBM binding z-score is 3.38.

For ACAGACAGGTGAGGAAGGTAACTCAGGCTATCAT, the PBM binding z-score is 0.785.

GATACAGGGTCAAGCCCAGAGTACGCGTATTGAT came in with a PBM binding z-score of 4.08.

In turn, CCTTACGGGTCAAGGCTATAGCACGGGTGGTACG yielded a PBM binding z-score of 3.1.

CCTAGTTGGTCAGTAGGTCACACACCGGATATGA: the PBM binding z-score turned out to be 5.74.

As for AATCGGAGGACAAAGGTCAGAGCTACGCCAGTGA, the PBM binding z-score was 4.15.

Regarding CAAACTAGGTCAAGAGGACAAAGTCCGCTTCCCG, the PBM binding z-score amounted to 8.27.

The sequence CCTAGCAGGCCAGGGTCATTCAAGCATTTCGCTT gave a PBM binding z-score of 0.694.

CCTCCTGGGCCAAGGTCATTGATCAGTCAAAGCA displayed a PBM binding z-score of 1.48.

ATCTCTGGGTAAAGTTCAGTGAAAGATCGATAGA displayed a PBM binding z-score of 2.87.

Sequence CTCGAAAGGTTGTGCTCAGGTGAGTATACCAAAC had a PBM binding z-score of -0.00807.

ATCGAAAGGTCGTGAGGTGAGTATTCAGAAAGGC: the PBM binding z-score worked out at 2.36.

The sequence AGAATGAGGTTACCAACGATCAGGGAAACGCTTG had a PBM binding z-score of 3.5.

Sequence TCATCTAGGTAAAAGGTGAAAGTCGGTGTGGTAA came in with a PBM binding z-score of 5.73.

TCTAGCAGGCCAGAGGGTCTCTCAAGAGGTACGG yielded a PBM binding z-score of -0.453.

The sequence CAAACTAGGTCACCGGAAGGTCACAGTCCGCATG displayed a PBM binding z-score of 9.08.

In turn, ATCTCTAGGAAAAAGTTCAGTGAATCCCGAGGAT had a PBM binding z-score of -0.0888.

Take TCTAGTTGGTTAAAGGTCACACACTCGAAATGCG: the PBM binding z-score is 5.25.

The sequence CGTCGAAGGTCAAGGTCAGTGAAAGAGACTCGAA returned a PBM binding z-score of 4.52.

The sequence CCGACTGGGGCAAGGTTACCAGAACGCACAGCCA returned a PBM binding z-score of 3.49.

For the sequence TCTTGTAGATCAAAGGTGAAGAAAGCCGAAGCCT, the PBM binding z-score came to 3.53.

As to ATATGTAGGTTAGCTGGGGTCATTCGGACTAGGC, the PBM binding z-score is 6.3.

TCTCGGAGGACTCGAAGGTCAGAGCTTTCCAGAG: the PBM binding z-score amounted to 0.0197.

On to CCGAGTAGGTGATGGGGCATTCAGGCAACGGTGA, for which the PBM binding z-score was 3.

Turning to TCGAGTAGGGTAGGGGCATTCAGAATGGCGTCGA, the PBM binding z-score was 1.33.

TCATATACGTAAAAGGTGAAAGTCGGTGTGGTAA displayed a PBM binding z-score of 1.71.
